GAA glycogen mod: inhibitors or activators of human alpha-glucosidase glycogen cleavage. AID 2100. P10253. Potency, µM (highest dose often 76.4 µM), inactives show at the highest dose activity change, negative = inhibition, hits mostly inhibitors. hit rate 0.38% among 300,000. recombinant GAA, glycogen substrate, Amplex Red glucose oxidase fluorescence;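 note: potency is the fitted concentration of half-maximal effect; 0% = full enzyme reaction and -100% = no-enzyme basal signal; the screen sought inhibitors and activators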
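Natural-substrate format: glycogen cleavage by 4 nM human enzyme, glucose read by Amplex Red coupling (Ex 573, Em 610 nm). Normalized to enzyme and no-enzyme controls.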
GAA inh: blocks human lysosomal alpha-glucosidase; P10253; hit rate 0.005% among 200,000; AID 1466; Potency, µM (series often up to 76.9 µM), for inactives: top-dose activity change, negative = inhibition, usual class: inhibitors; purified human GAA, 4-MU-alpha-glucoside fluorescence;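 note: potency is the fitted concentration of half-maximal effect; plate controls were uninhibited enzyme wells for no effect and no-enzyme background for full effect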
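Activity normalized between no-enzyme (basal) and enzyme-only wells. Conditions: 4 nM human enzyme, 400 uM fluorogenic substrate, citrate/phosphate pH 5.0 with Tween-20, 20 min room temperature, compounds up to 77 uM.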
GLA inh pH 4.5: blocks human alpha-galactosidase A at pH 4.5 | activity change, negative = inhibition, % at 105 µM | AID 1467 | 230,000 tested, under 10 active | purified enzyme, 4-MU-alpha-Gal fluorescence, pH 4.5 | P06280;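 note: 0% = full activity with enzyme and -100% = basal without enzyme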
Target sequence (P06280 whole entry, looked up): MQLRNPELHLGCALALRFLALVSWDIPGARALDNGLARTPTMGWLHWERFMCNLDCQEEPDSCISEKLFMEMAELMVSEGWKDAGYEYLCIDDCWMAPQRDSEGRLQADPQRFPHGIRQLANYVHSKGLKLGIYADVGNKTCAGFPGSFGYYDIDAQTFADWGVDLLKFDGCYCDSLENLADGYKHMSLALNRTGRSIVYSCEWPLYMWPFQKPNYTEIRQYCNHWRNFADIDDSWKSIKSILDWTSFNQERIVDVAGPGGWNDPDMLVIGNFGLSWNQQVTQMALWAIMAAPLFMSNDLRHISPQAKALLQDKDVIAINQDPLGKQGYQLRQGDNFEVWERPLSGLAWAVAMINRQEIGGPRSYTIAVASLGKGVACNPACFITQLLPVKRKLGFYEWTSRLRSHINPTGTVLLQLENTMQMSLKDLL
GAA spleen mod: inhibits or activates alpha-glucosidase in human spleen homogenate. human spleen homogenate, 4-MU-alpha-glucoside fluorescence. Potency, µM (titrated, usually from 79.9 µM), without a hit: top-dose activity change, negative = inhibition, usual class: inhibitors. hit rate 0.006% among 240,000;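 note: potency is the fitted concentration of half-maximal effect; 0% = enzyme with vehicle and -100% = no enzyme basal signal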
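Enzyme source: human spleen homogenate, 1 ug/well. Buffer 50 mM citric acid/K phosphate pH 5.0, 0.01% Tween-20. 4-MU-alpha-glucoside 1 mM; 37 C x 40 min; NaOH/glycine stop; fluorescence.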
aGal spleen mod: inhibitors or activators of human alpha-galactosidase in spleen homogenate; P06280; human spleen homogenate, 4MU-alpha-Gal fluorescence, 40 min; Potency, µM (top dose mostly 80 µM), for the others: top-dose activity change, negative = inhibition, actives largely listed as inhibitors; hit rate 0.008% among 240,000; AID 2107;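 note: potency is the fitted concentration of half-maximal effect; 0% = enzyme with vehicle and -100% = no enzyme basal signal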
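qHTS titration in buffer at pH 5.0. Alpha-galactosidase activity in spleen homogenate was measured via 4-methylumbelliferone release from 1 mM fluorogenic substrate after 40 min at 37C and a pH 10 stop. AC50 came from Hill fits of control-normalized data.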
* hit, by the source's call; [ ] = remark or other dose. Most compounds without a hit are left out; they make up all but 0.4% or so of the library. Calls come from the whole dose curve; as a rule, active = well fitted curve in the direction sought with a large enough effect; inconclusive = small, poorly fitted or top-dose-only effect, or another doubt; inactive = no such curve, though single readings can be large; an effect the other way counts as inactive or inconclusive.

What do the screens show for `CCCC[C@H](NC(=O)[C@H](CO)NC(=O)[C@H](Cc1ccc(O)cc1)NC(=O)[C@H](CO)NC(C)=O)C(=O)N[C@@H](CCC(=O)O)C(=O)N[C@@H](Cc1cnc[nH]1)C(=O)N[C@H](Cc1ccccc1)C(=O)N[C@@H](CCCNC(=N)N)C(=O)N[C@@H](Cc1c[nH]c2ccccc12)C(=O)NCC(=O)N[C@@H](CCCCN)C(=O)N1CCC[C@H]1C(=O)N[C@H](C(N)=O)C(C)C`?
GAA spleen mod: 10%; aGal spleen mod: 3%

Results for NC=O ?
GAA spleen mod: 1%; aGal spleen mod: 7%

How did O=C(NNc1nc2c(F)cc(F)cc2s1)C1=COCCO1 do in these assays?
GAA glycogen mod: 4.4µM*; GAA inh: 1%; GLA inh pH 4.5: -7; GAA spleen mod: 13%; aGal spleen mod: 6%

What do the screens show for `Oc1ccc(C2=Nn3c(nnc3-c3ccco3)SC2)cc1O`?
GAA glycogen mod: 16µM*; GAA inh: 1%; GLA inh pH 4.5: 6; GAA spleen mod: -4%; aGal spleen mod: -1%

What do the screens show for `COc1cc(C)c(N)cc1C(C)C`?
GAA glycogen mod: 14µM*; GAA inh: 0%; GLA inh pH 4.5: -6; GAA spleen mod: -1%; aGal spleen mod: 12%

Results for COC(=O)[C@H](Cc1ccccc1)NC(=O)[C@@H](C)CO ?
GAA spleen mod: -1%[17.4 µM]; aGal spleen mod: -3%[17.5 µM]

Results for C=C1CCC[C@]2(C)C[C@H]3OC(=O)[C@H](CNCCc4ccccc4OC)C3CC12 (stereo not given in full) ?
GLA inh pH 4.5: -2; GAA spleen mod: 7%; aGal spleen mod: 1%

What do the screens show for `C[C@H](Cc1ccc(O)c(O)c1)[C@@H](C)Cc1ccc(O)c(O)c1`?
GLA inh pH 4.5: -2; GAA spleen mod: -12%; aGal spleen mod: 11µM*

Results for CC[C@H](C)[C@H](NC(=O)CNC(=O)[C@@H](NC(=O)[C@@H](NC(=O)[C@H](Cc1ccc(O)cc1)NC(=O)[C@H](CC(C)C)NC(=O)[C@H](C)NC(=O)[C@H](CCC(N)=O)NC(=O)CNC(=O)[C@@H]1CCCN1C(=O)CNC(=O)[C@H](Cc1ccccc1)NC(=O)[C@H](Cc1cnc[nH]1)NC(=O)[C@@H](NC(=O)CNC(=O)[C@H](CCCNC(=N)N)NC(=O)[C@H](CCCNC(=N)N)NC(=O)[C@@H](NC(=O)[C@H](CC(N)=O)NC(=O)[C@@H](N)CS)[C@@H](C)O)[C@@H](C)CC)[C@@H](C)O)[C@@H](C)O)C(=O)O ?
GAA spleen mod: -4%; aGal spleen mod: -16%

Results for NC(=S)N/N=C1/CCSc2ccc3ccccc3c21 ?
GAA glycogen mod: 28µM*; GAA inh: -15%; GLA inh pH 4.5: -14; GAA spleen mod: -7%; aGal spleen mod: 5%

How did Cc1ccc(Nc2nc(=O)c3cccnc3s2)cc1 do in these assays?
GAA glycogen mod: -7%; GAA inh: 2%; GLA inh pH 4.5: 3; GAA spleen mod: 3%; aGal spleen mod: 6%

Results for COc1cccc([C@@H]2Oc3ccc(Br)cc3[C@H](O)[C@H]2O)c1 ?
GLA inh pH 4.5: -10; GAA spleen mod: 5%; aGal spleen mod: -21%

How did CCC(Nc1ncnc2ccc(-c3c(C)noc3C)cc12)c1ccccc1 (stereo not given) do in these assays?
GAA spleen mod: 0%; aGal spleen mod: 16%

What do the screens show for `Cc1ccc(-c2nnc(Nc3ccc(O)cc3)c3ccccc23)cc1S(=O)(=O)NCC1CCCO1` (stereo not given)?
GAA glycogen mod: 16µM*

What do the screens show for `Nc1ccc(S(=O)(=O)NNC(=O)C(=O)NNc2ccccn2)cc1`?
GAA glycogen mod: 3.2µM*; GAA inh: -4%; GLA inh pH 4.5: 5; GAA spleen mod: -5%; aGal spleen mod: 2%

What do the screens show for `Cc1ccccc1-c1ccc(C=Nc2c(C)n(C)n(-c3ccccc3)c2=O)o1`?
GAA glycogen mod: 16µM*; GAA inh: -11%; GLA inh pH 4.5: -3; GAA spleen mod: 4%; aGal spleen mod: 3%

What do the screens show for `O=C1C=C(Nc2ccccc2O)c2ccccc2C1=O`?
GAA glycogen mod: 12µM*; GAA inh: 9%; GLA inh pH 4.5: -28; GAA spleen mod: inconclusive; aGal spleen mod: 2%

What do the screens show for `CC#CCN1c2ccccc2[C@]23C[C@@H](C(=O)OC)N(S(=O)(=O)c4ccc([N+](=O)[O-])cc4)C2=NC(C(=O)OC)=C(C(=O)OC)[C@H]13`?
GLA inh pH 4.5: 4; GAA spleen mod: 2%[17.4 µM]; aGal spleen mod: 8%[17.5 µM]

Results for Oc1ccc(Nc2ncnc3ccccc23)cc1 ?
GAA glycogen mod: 22µM*

How did Oc1ccccc1N1CCN(c2nc(-c3cccs3)nc3ccccc23)CC1 do in these assays?
GAA glycogen mod: 40µM*; GLA inh pH 4.5: -2; GAA spleen mod: 6%; aGal spleen mod: 8%

Screening results deposited in PubChem by National Center for Advancing Translational Sciences (NCATS).
